# Bioassay records (PubChem)
# POLI inh – qHTS for Inhibitors of Polymerase Iota | Pol iota fluorescent replication assay, 10 min | Potency, µM (top dose mostly 115 µM), inactives show at the highest dose activity, negative = inhibition, actives largely listed as inhibitors | hit rate 1% among 390,000 | AID 588590, 2011
#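 Fluorescent replication assay read twice, at 0 min and 10 min after adding 50 nM (final) substrate. Enzyme (10 nM) and compounds were first incubated 15 min at room temperature; enzyme-free buffer wells were negative controls.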
# POLH inh – qHTS for Inhibitors of Polymerase Eta | hit rate 1.2% among 390,000 | AID 588591, 2011 | Potency, µM (titrated, usually from 114 µM), for inactives: at the top dose activity change, negative = inhibition, hits mostly inhibitors | recombinant Pol eta, fluorescent DNA replication assay; further: on the % scale 0 is the no-effect control and ±100 the full control effect
#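 Fluorescent replication assay: 50 nM final substrate added after a 15 min room-temperature compound preincubation with 10 nM enzyme. Signal taken at 0 min and again at 10 min.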
# POLB inh – qHTS Assay for Inhibitors of DNA Polymerase Beta | P06746 | hit rate 1.3% among 340,000 | Potency, µM (highest dose often 114 µM), for inactives: at the top dose activity change, negative = inhibition, most hits filed as inhibitors | Pol beta primer extension/strand displacement, fluorescence kinetic | AID 485314, 2010; further: on the % scale 0 is the no-effect control and ±100 the full control effect
#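 Pol beta (10 nM) and compounds were preincubated 15 min at room temperature, then 50 nM substrate (final) started primer extension/strand displacement. Reads were taken at 0 and 10 min; concentration-response data were fitted to a four-parameter Hill equation.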
# Pol kappa inh – qHTS for Inhibitors of Polymerase Kappa; DNA polymerase kappa (Homo sapiens), Q9UBT6; purified Pol kappa, fluorescent DNA synthesis assay, 10 min; Potency, µM (top dose mostly 107 µM), inactives show top-dose activity, negative = inhibition, hits mostly inhibitors; hit rate 0.53% among 400,000; AID 588579, 2011; further: on the % scale 0 is the no-effect control and ±100 the full control effect
#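 Kinetic fluorescence readout at 0 and 10 min followed reaction start with substrate at 50 nM final. Beforehand, enzyme (10 nM Pol kappa) stood 15 min with compound at room temperature; buffer-only wells were negative controls.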
# FEN1 inh – qHTS Assay for the Inhibitors of Human Flap endonuclease 1 (FEN1) | P39748 | Recombinant FEN1 flap cleavage, fluorescence, 15 min | Potency, µM (top dose mostly 114 µM), without a hit: at the top dose activity change, negative = inhibition, actives largely listed as inhibitors | hit rate 0.35% among 390,000; further: on the % scale 0 is the no-effect control and ±100 the full control effect; nearly all actives have a fitted effect of over 65% in size
# Target sequence (P39748 whole entry, looked up): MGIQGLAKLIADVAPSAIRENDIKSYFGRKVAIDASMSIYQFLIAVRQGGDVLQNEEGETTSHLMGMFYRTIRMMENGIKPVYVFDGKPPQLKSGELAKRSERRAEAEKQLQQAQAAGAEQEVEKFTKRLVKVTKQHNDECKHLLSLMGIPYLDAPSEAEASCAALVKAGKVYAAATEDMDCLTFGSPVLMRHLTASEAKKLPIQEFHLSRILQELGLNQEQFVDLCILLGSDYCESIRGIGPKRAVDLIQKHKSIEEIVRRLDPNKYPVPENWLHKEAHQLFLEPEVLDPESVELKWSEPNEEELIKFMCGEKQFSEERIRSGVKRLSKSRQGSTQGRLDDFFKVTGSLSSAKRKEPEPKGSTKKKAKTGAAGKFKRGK
#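 FEN1 at 10 nM, compound pretreatment for 15 min (room temperature), 50 nM final substrate to initiate; endpoint reads at 0 and 15 min; DMSO-only plates used as vehicle background.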
# WRN inhibitor – qHTS for Inhibitors of WRN Helicase | Bifunctional 3'-5' exonuclease/ATP-dependent helicase WRN (Homo sapiens), Q14191 | WRN helicase unwinding, fluorescent forked duplex, kinetic | Potency, µM (series often up to 114 µM), inactives show top-dose activity change, negative = inhibition, actives largely listed as inhibitors | hit rate 0.46% among 360,000 | AID 651768, 2012; further: on the % scale 0 is the no-effect control and ±100 the full control effect; nearly all actives have a fitted effect of over 55% in size
#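 WRN at 20 nM final was preincubated with compound for 15 min at room temperature; reaction started with 100 nM forked duplex oligonucleotide carrying fluorophore and quencher plus 2 mM ATP (final). Unwinding followed kinetically by red fluorescence (ex 525/em 598 nm).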
# Starred values were filed as active, the others as inactive; ? = inconclusive; / = no result given; [ ] = another dose, or the depositor's remark. Rows were chosen to be rich in hits. Some 2.4% of all compounds tested hit in one or more screens of this group. The call rests on the fitted dose curve; in most records, active means well fitted curve in the direction sought with a large enough effect; inconclusive means small, poorly fitted or top-dose-only effect, or another doubt; inactive means no such curve, though single readings can be large; an effect the other way counts as inactive or inconclusive. Potency means the concentration at half of the fitted maximal effect.
SMILES,POLI inh,POLH inh,POLB inh,Pol kappa inh,FEN1 inh,WRN inhibitor
COC(=O)c1c(NC(=O)CCCOc2ccc(C(C)(C)C)cc2)sc2c1C(C(=O)OC)CC2 (stereo not given),89µM*,-12%,-10%,?,?,/
Cc1ccc(-c2nnn(CC(=O)Nc3ccc(S(=O)(=O)N4CCC(C)CC4)cc3)n2)cc1,?,?,35µM*,-40%,-18%,-20%
O=C(/C=C/c1ccco1)Nc1ccc2nc3n(c(=O)c2c1)CCCC3,71µM*,16%,-21%,-7%,-18%,-9%[11.6 µM]
CCOC(=O)c1c(C)oc2nc(C)nc(N(C)Cc3ccccc3)c12,8%,-24%,7%,-13%,-6%,/
COc1cc2c(cc1OC)C1O[C@](CCCCN3C(=O)c4ccccc4C3=O)(C2)Oc2c1c(=O)oc1ccc(F)cc21,/,/,3.5µM*,/,/,/
NS(=O)(=O)c1ccc(CNC(=O)/C=C/c2ccco2)cc1,?,18µM*,22µM*,?,-25%,?
O=C(O)c1ccccc1-c1ccccc1C(=O)Nc1ccc2oc(=O)c3ccccc3c2c1,/,-9%,/,/,/,-7%
CN=c1scc(-c2ccc(F)cc2)n1/N=C/c1ccc(O)c(O)c1,?,?,5µM*,-23%,-12%,-20%
CN(C(=O)CSc1nc2cc(Cl)ccc2c(=O)n1Cc1ccco1)C1CCS(=O)(=O)C1 (stereo not given),27%,-6%,?,9%,-6%,4%
CCN(CC)c1nc(N)c2c(N)n(-c3ccccc3C)c(=S)c(C#N)c2c1C#N,?,45µM*,10%,?,-6%,?
COc1cccc(Nc2ccccc2C(=O)O)c1,51%,-1%,-6%,-9%,-1%,-17%
Cc1cc(C)c(NC(=O)CN(c2ccccc2)S(=O)(=O)N(C)C)c(C)c1,89µM*,?,35µM*,?,0%,-13%[57.1 µM]
COc1ccc(Nc2cc(C)c3cc(NC(=O)c4cc(OC)cc(OC)c4)ccc3n2)cc1,12%,-23%,0%,-12%,-6%,/
CCn1c(SCC(=O)NCc2ccco2)nnc1-c1cccs1,-7%,0%,32µM*,-12%,0%,-19%
O=C(N/N=C/c1cccc(Br)c1)c1ccc(Br)cc1,?,-5%,10µM*,-21%,-22%,-22%
CC(=O)C1=C(O)C(=O)N(CCc2c[nH]c3ccccc23)C1c1ccco1 (stereo not given),?,-16%,32µM*,-11%,-3%,-6%
Cc1nc(-c2cccc(NC(=O)C(C)Oc3ccccc3)c2)cs1 (stereo not given),?,28µM*,-11%,-4%,-6%,-34%
O=C(CSCc1ccc(Cl)cc1)N/N=C/c1ccc(OCC(=O)Nc2ccccc2)cc1,?,-16%,79µM*,0%,15%,-12%
Fc1ccc(CSc2nc3ccccc3[nH]2)cc1,71µM*,-2%,77%,-4%,-5%,-10%
COc1ccccc1CNc1cc(-c2cccc(NS(C)(=O)=O)c2)ncn1,/,/,/,-6%[60.1 µM],/,/
Cc1ccc(NC(=O)CCn2c(=O)c3cccn3c3ccccc32)c(C)c1,89µM*,0%,0%,1%,4%,4%
Cc1cc(C(=O)COC(=O)c2ccco2)c(C)n1Cc1ccco1,?,?,-13%,?,13%,-14%
CCc1nc2ccc(C(=O)N(CC)CC(=O)Nc3c(F)cccc3F)cc2nc1CC,?,35µM*,/,-45%,0%,-5%
Cc1ccc(C)c(-n2c(N)c(C#N)c3nc4ccccc4nc32)c1,25µM*,-3%,3%,-28%,-3%,/
COc1ccc(C(=O)COC(=O)c2ccc(Cl)nc2)c(OC)c1,40µM*,?,/,-26%,4%,-26%
SMILES,POLI inh,POLH inh,POLB inh,Pol kappa inh,FEN1 inh,WRN inhibitor
COc1ccc(NC(=O)CCS(=O)(=O)c2ccc(Br)s2)cc1,?,50µM*,32µM*,?,-12%,-7%[11.6 µM]
O=C1OC2(c3ccccc31)c1cc(I)c(O)c(I)c1Oc1c2cc(I)c(O)c1I,/,/,/,27µM*,/,/
Cc1nn(-c2ccccc2Cl)c(Cl)c1/C=N/Nc1cccc(C(=O)O)c1,-3%,-6%,-3%,-18%,-1%,-16%
CC(I)CCC(C)[n+]1cccc(I)c1 (stereo not given),24%,/,/,-14%,-2%,/
Cc1ccc(C(=O)OCc2nc3ccsc3c(=O)[nH]2)o1,?,20%,/,-14%,4%,-27%
O=C1CCN(S(=O)(=O)c2ccccc2)C2CCCCC12 (stereo not given),?,-12%,3%,-18%,-4%,10%
COc1ccc(-c2nc(N3CCN(S(=O)(=O)c4ccccc4)CC3)c3ccccc3n2)cc1,-13%,/,/,0%,11%,/
COc1cc(NC(=O)c2ccc3c(SCC(=O)O)c4c(nc3c2)CCCC4)cc(OC)c1OC,?,-7%,?,?,-26%,-16%
O=S(=O)(Nc1ccc(-c2ccc(N3CCCC3)nn2)cc1)c1cccc(C(F)(F)F)c1,-18%,-4%,-10%,-10%[60.1 µM],2%,/
Cc1cc(C)nc(SCCc2ccncc2)n1,22µM*,-11%,-2%,2%,-3%,0%
Cc1ccc(-c2nsc(NC(=O)c3oc4cc(C)c(Cl)cc4c3C)n2)cc1,24%,-5%,4%,-1%,-6%,/
Cc1c(Cl)cccc1NC(=O)Cc1cccs1,21%,-7%,19%,-6%,21%,-1%
COc1ncc2nc(-c3cccc(C#N)c3)c(=O)n(CCC#N)c2n1,/,/,/,0%[60.1 µM],/,/
CN(C)CCNC(=O)c1cccc2[nH]c(-c3ccncc3)nc12,?,15%,/,-33%,45µM*,4%[11.6 µM]
CC(C)C[C@H](NC(=O)CNC(=O)[C@H](C)NC(=O)[C@H](CC(C)C)NC(=O)[C@H](CCCNC(=N)N)NC(=O)[C@H](Cc1cnc[nH]1)NC(=O)[C@@H](NC(=O)[C@@H](NC(=O)[C@@H]1CSSC[C@H](NC(=O)[C@@H](N)CO)C(=O)N[C@@H](CC(N)=O)C(=O)N[C@@H]([C@@H](C)O)C(=O)N[C@@H](C)C(=O)N[C@@H]([C@@H](C)O)C(=O)N1)C(C)C)[C@@H](C)O)C(=O)N[C@@H](CC(C)C)C(=O)N[C@@H](CO)C(=O)N[C@@H](CCCNC(=N)N)C(=O)N[C@@H](CO)C(=O)NCC(=O)NCC(=O)N[C@H](C(=O)N[C@H](C(=O)N[C@@H](CCCCN)C(=O)N[C@@H](CC(=O)O)C(=O)N[C@@H](CC(N)=O)C(=O)N[C@@H](Cc1ccccc1)C(=O)N[C@H](C(=O)N1CCC[C@H]1C(=O)N[C@H](C(=O)N[C@@H](CC(N)=O)C(=O)N[C@H](C(=O)NCC(=O)N[C@@H](CO)C(=O)N[C@@H](CCCCN)C(=O)N[C@@H](C)C(=O)N[C@@H](Cc1ccccc1)C(N)=O)C(C)C)[C@@H](C)O)C(C)C)C(C)C)C(C)C,/,/,/,-4%[60.1 µM],/,/
CN=c1scc(C)n1/N=C/c1cc(Br)c(O)c(OC)c1,168%,-8%,1%,-4%,2%,-5%
CCN(CC)C(=O)C1=C(C)Nc2nc3ccccc3n2C1c1cccc(Cl)c1 (stereo not given),5%,1%,24%,14%,3%,/
COc1ccc(N(CC(=O)Nc2cc(OC)cc(OC)c2)S(=O)(=O)c2c(C)noc2C)cc1,89µM*,-20%,0%,-28%,-10%,/
COC(=O)N1CCC2(CCCN(c3ncccn3)C2)CC1,/,/,/,4%[60.1 µM],/,/
